In the supplement of paper PMC4466140:

Biological target: AgAbp1
Test: SPOT peptide array binding signal intensity (averaged, normalized) (arbitrary units (background-subtracted, floor 0; scale differs between SH3 domains)); higher = stronger binding of the SH3 domain to the peptide
Outline: (§1)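 E. coli BL21(DE3) was used to express GST-fused SH3 domains from four yeast species, which were then purified on glutathione Sepharose. These were incubated at 10 μg/ml in TBS-based blocking buffer overnight at 4°C on cellulose membranes carrying synthetic 15-mer peptides, in which cysteines were replaced by serines. Binding signal is the replicate average of normalized, background-subtracted spot intensity, in arbitrary units that differ between domains.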

Binder | SPOT peptide array binding signal intensity
IPSRPAPKPPSSASA | 14

Biological target: AgBbc1
Test: as above
Outline: as §1

Binder | SPOT peptide array binding signal intensity
IPSRPAPKPPSSASA | 289

Biological target: AgBem1-D1
Test: as above
Outline: as §1

Binder | SPOT peptide array binding signal intensity
IPSRPAPKPPSSASA | 35

Biological target: AgBzz1-D1
Test: as above
Outline: as §1

Binder | SPOT peptide array binding signal intensity
IPSRPAPKPPSSASA | 18

Biological target: AgBzz1-D2
Test: as above
Outline: as §1

Binder | SPOT peptide array binding signal intensity
IPSRPAPKPPSSASA | 19

Biological target: AgCyk3
Test: as above
Outline: as §1

Binder | SPOT peptide array binding signal intensity
IPSRPAPKPPSSASA | 1

Biological target: AgFus1
Test: as above
Outline: as §1

Binder | SPOT peptide array binding signal intensity
IPSRPAPKPPSSASA | ≤ 0

Biological target: AgHof1
Test: as above
Outline: as §1

Binder | SPOT peptide array binding signal intensity
IPSRPAPKPPSSASA | ≤ 0

Biological target: AgHse1
Test: as above
Outline: as §1

Binder | SPOT peptide array binding signal intensity
IPSRPAPKPPSSASA | 50.5

Biological target: AgLsb1
Test: as above
Outline: as §1

Binder | SPOT peptide array binding signal intensity
IPSRPAPKPPSSASA | 475

Biological target: AgLsb4
Test: as above
Outline: as §1

Binder | SPOT peptide array binding signal intensity
IPSRPAPKPPSSASA | 12

Biological target: AgMyo5
Test: as above
Outline: as §1

Binder | SPOT peptide array binding signal intensity
IPSRPAPKPPSSASA | 1790

Biological target: AgNbp2
Test: as above
Outline: as §1

Binder | SPOT peptide array binding signal intensity
IPSRPAPKPPSSASA | 8100

Biological target: AgRvs167
Test: as above
Outline: as §1

Binder | SPOT peptide array binding signal intensity
IPSRPAPKPPSSASA | 1.67

Biological target: AgSho1
Test: as above
Outline: as §1

Binder | SPOT peptide array binding signal intensity
IPSRPAPKPPSSASA | ≤ 0

Biological target: AgSla1-D1-D2
Test: as above
Outline: as §1

Binder | SPOT peptide array binding signal intensity
IPSRPAPKPPSSASA | 16

Biological target: AgSla1-D3
Test: as above
Outline: as §1

Binder | SPOT peptide array binding signal intensity
IPSRPAPKPPSSASA | 3.25

Biological target: CaAbp1-D1
Test: as above
Outline: as §1

Binder | SPOT peptide array binding signal intensity
IPSRPAPKPPSSASA | 102

Biological target: CaAbp1-D2
Test: as above
Outline: as §1

Binder | SPOT peptide array binding signal intensity
IPSRPAPKPPSSASA | 128

Biological target: CaBbc1
Test: as above
Outline: as §1

Binder | SPOT peptide array binding signal intensity
IPSRPAPKPPSSASA | 1300

Biological target: CaBem1-D1
Test: as above
Outline: as §1

Binder | SPOT peptide array binding signal intensity
IPSRPAPKPPSSASA | 1620

Biological target: CaBzz1-D1
Test: as above
Outline: as §1

Binder | SPOT peptide array binding signal intensity
IPSRPAPKPPSSASA | 1550

Biological target: CaBzz1-D2
Test: as above
Outline: as §1

Binder | SPOT peptide array binding signal intensity
IPSRPAPKPPSSASA | 1510

Biological target: CaCyk3
Test: as above
Outline: as §1

Binder | SPOT peptide array binding signal intensity
IPSRPAPKPPSSASA | 190

Biological target: CaFus1
Test: as above
Outline: as §1

Binder | SPOT peptide array binding signal intensity
IPSRPAPKPPSSASA | 30

Biological target: CaHof1
Test: as above
Outline: as §1

Binder | SPOT peptide array binding signal intensity
IPSRPAPKPPSSASA | ≤ 0

Biological target: CaHse1
Test: as above
Outline: as §1

Binder | SPOT peptide array binding signal intensity
IPSRPAPKPPSSASA | 1.25

Biological target: CaLsb1
Test: as above
Outline: as §1

Binder | SPOT peptide array binding signal intensity
IPSRPAPKPPSSASA | 1.25

Biological target: CaLsb4
Test: as above
Outline: as §1

Binder | SPOT peptide array binding signal intensity
IPSRPAPKPPSSASA | 53.5

Biological target: CaMyo5
Test: as above
Outline: as §1

Binder | SPOT peptide array binding signal intensity
IPSRPAPKPPSSASA | 156

Biological target: CaNbp2
Test: as above
Outline: as §1

Binder | SPOT peptide array binding signal intensity
IPSRPAPKPPSSASA | 4920

Biological target: CaRvs167
Test: as above
Outline: as §1

Binder | SPOT peptide array binding signal intensity
IPSRPAPKPPSSASA | 17

Biological target: CaRvs167-3
Test: as above
Outline: as §1

Binder | SPOT peptide array binding signal intensity
IPSRPAPKPPSSASA | 2

Biological target: CaSho1
Test: as above
Outline: as §1

Binder | SPOT peptide array binding signal intensity
IPSRPAPKPPSSASA | ≤ 0

Biological target: CaSla1-D1-D2
Test: as above
Outline: as §1

Binder | SPOT peptide array binding signal intensity
IPSRPAPKPPSSASA | 2030

Biological target: CaSla1-D3
Test: as above
Outline: as §1

Binder | SPOT peptide array binding signal intensity
IPSRPAPKPPSSASA | 46.5

Biological target: ScAbp1
Test: as above
Outline: as §1

Binder | SPOT peptide array binding signal intensity
IPSRPAPKPPSSASA | 65

Biological target: ScBbc1
Test: as above
Outline: as §1

Binder | SPOT peptide array binding signal intensity
IPSRPAPKPPSSASA | 502

Biological target: ScBem1-D1
Test: as above
Outline: as §1

Binder | SPOT peptide array binding signal intensity
IPSRPAPKPPSSASA | ≤ 0

Biological target: ScBzz1-D1
Test: as above
Outline: as §1

Binder | SPOT peptide array binding signal intensity
IPSRPAPKPPSSASA | 16

Biological target: ScBzz1-D2
Test: as above
Outline: as §1

Binder | SPOT peptide array binding signal intensity
IPSRPAPKPPSSASA | 10

Biological target: ScCyk3
Test: as above
Outline: as §1

Binder | SPOT peptide array binding signal intensity
IPSRPAPKPPSSASA | ≤ 0

Biological target: ScFus1
Test: as above
Outline: as §1

Binder | SPOT peptide array binding signal intensity
IPSRPAPKPPSSASA | 4

Biological target: ScHof1
Test: as above
Outline: as §1

Binder | SPOT peptide array binding signal intensity
IPSRPAPKPPSSASA | 1

Biological target: ScHse1
Test: as above
Outline: as §1

Binder | SPOT peptide array binding signal intensity
IPSRPAPKPPSSASA | 40

Biological target: ScLsb1
Test: as above
Outline: as §1

Binder | SPOT peptide array binding signal intensity
IPSRPAPKPPSSASA | 6

Biological target: ScLsb2
Test: as above
Outline: as §1

Binder | SPOT peptide array binding signal intensity
IPSRPAPKPPSSASA | 55

Biological target: ScLsb3
Test: as above
Outline: as §1

Binder | SPOT peptide array binding signal intensity
IPSRPAPKPPSSASA | 197

Biological target: ScLsb4
Test: as above
Outline: as §1

Binder | SPOT peptide array binding signal intensity
IPSRPAPKPPSSASA | 9

Biological target: ScMyo3
Test: as above
Outline: as §1

Binder | SPOT peptide array binding signal intensity
IPSRPAPKPPSSASA | 3540

Biological target: ScMyo5
Test: as above
Outline: as §1

Binder | SPOT peptide array binding signal intensity
IPSRPAPKPPSSASA | 1990

Biological target: ScNbp2
Test: as above
Outline: as §1

Binder | SPOT peptide array binding signal intensity
IPSRPAPKPPSSASA | 5880

Biological target: ScPex13
Test: as above
Outline: as §1

Binder | SPOT peptide array binding signal intensity
IPSRPAPKPPSSASA | 2620

Biological target: ScRvs167
Test: as above
Outline: as §1

Binder | SPOT peptide array binding signal intensity
IPSRPAPKPPSSASA | 149

Biological target: ScSho1
Test: as above
Outline: as §1

Binder | SPOT peptide array binding signal intensity
IPSRPAPKPPSSASA | ≤ 0

Biological target: ScSla1-D1-D2
Test: as above
Outline: as §1

Binder | SPOT peptide array binding signal intensity
IPSRPAPKPPSSASA | 6020

Biological target: ScSla1-D3
Test: as above
Outline: as §1

Binder | SPOT peptide array binding signal intensity
IPSRPAPKPPSSASA | 233

Biological target: SpAbp1-D1
Test: as above
Outline: as §1

Binder | SPOT peptide array binding signal intensity
IPSRPAPKPPSSASA | 40

Biological target: SpBbc1
Test: as above
Outline: as §1

Binder | SPOT peptide array binding signal intensity
IPSRPAPKPPSSASA | 65

Biological target: SpBzz1-D1
Test: as above
Outline: as §1

Binder | SPOT peptide array binding signal intensity
IPSRPAPKPPSSASA | 404

Biological target: SpBzz1-D2
Test: as above
Outline: as §1

Binder | SPOT peptide array binding signal intensity
IPSRPAPKPPSSASA | 71.5

Biological target: SpCyk3
Test: as above
Outline: as §1

Binder | SPOT peptide array binding signal intensity
IPSRPAPKPPSSASA | 2

Biological target: SpHof1
Test: as above
Outline: as §1

Binder | SPOT peptide array binding signal intensity
IPSRPAPKPPSSASA | ≤ 0

Biological target: SpHof1-2
Test: as above
Outline: as §1

Binder | SPOT peptide array binding signal intensity
IPSRPAPKPPSSASA | ≤ 0

Biological target: SpHof1-3
Test: as above
Outline: as §1

Binder | SPOT peptide array binding signal intensity
IPSRPAPKPPSSASA | ≤ 0

Biological target: SpHse1
Test: as above
Outline: as §1

Binder | SPOT peptide array binding signal intensity
IPSRPAPKPPSSASA | 52

Biological target: SpLsb1
Test: as above
Outline: as §1

Binder | SPOT peptide array binding signal intensity
IPSRPAPKPPSSASA | 13.5

Biological target: SpLsb4
Test: as above
Outline: as §1

Binder | SPOT peptide array binding signal intensity
IPSRPAPKPPSSASA | 136

Biological target: SpMyo1
Test: as above
Outline: as §1

Binder | SPOT peptide array binding signal intensity
IPSRPAPKPPSSASA | 3740

Biological target: SpNbp2
Test: as above
Outline: as §1

Binder | SPOT peptide array binding signal intensity
IPSRPAPKPPSSASA | 65

Biological target: SpPex13
Test: as above
Outline: as §1

Binder | SPOT peptide array binding signal intensity
IPSRPAPKPPSSASA | 93.5

Biological target: SpRvs167
Test: as above
Outline: as §1

Binder | SPOT peptide array binding signal intensity
IPSRPAPKPPSSASA | 202

Biological target: SpSla1-D1-D2
Test: as above
Outline: as §1

Binder | SPOT peptide array binding signal intensity
IPSRPAPKPPSSASA | ≤ 0

Biological target: SpSla1-D3
Test: as above
Outline: as §1

Binder | SPOT peptide array binding signal intensity
IPSRPAPKPPSSASA | 3
